Test results: PubChem BioAssay AID1851 (National Center for Advancing Translational Sciences (NCATS), 2009)
The whole screen tested about 16,000 compounds, of which about 4,000 (25%) were called active. Not shown: some 26% with an inconclusive outcome. Calls follow the shape of the dose curve; as a rule, active = well fitted curve in the direction sought with a large enough effect; inconclusive = small, poorly fitted or top-dose-only effect, or effect the other way; inactive = no such curve, though single readings can be large or run the other way. Only a sample is shown.

target: Cytochrome P450 2C9 (Homo sapiens) (UniProt P11712); experiment: Cytochrome panel assay with activity outcomes; settings: recombinant CYP, pro-luciferin dealkylation, luminescence, p450-cyp2c9; series mostly up to 57.1 µM; activity, negative = inhibition: at the top concentration
% is scaled to controls: 0 for no effect and ±100 for the full control effect.

Cytochrome P450 2C9 (Homo sapiens), sequence (P11712 whole entry, looked up): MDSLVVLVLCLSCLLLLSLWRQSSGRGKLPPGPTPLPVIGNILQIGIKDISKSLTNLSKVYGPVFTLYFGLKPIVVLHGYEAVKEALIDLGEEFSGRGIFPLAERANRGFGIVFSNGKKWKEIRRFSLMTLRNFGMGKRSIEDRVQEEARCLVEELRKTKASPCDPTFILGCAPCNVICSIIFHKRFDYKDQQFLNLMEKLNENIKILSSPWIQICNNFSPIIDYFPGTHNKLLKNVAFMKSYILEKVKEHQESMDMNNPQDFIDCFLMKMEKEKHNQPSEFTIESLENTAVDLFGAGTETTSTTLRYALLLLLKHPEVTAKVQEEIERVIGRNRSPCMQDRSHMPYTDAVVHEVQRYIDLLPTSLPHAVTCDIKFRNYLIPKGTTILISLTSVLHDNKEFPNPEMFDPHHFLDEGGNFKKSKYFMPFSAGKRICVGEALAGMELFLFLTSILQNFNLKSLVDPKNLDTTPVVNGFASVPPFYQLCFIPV

AC50, active:
CN(C)c1ncc2nc(-c3ccccc3)c(=O)n(C)c2n1 10 µM, O=C(COC(=O)c1cccc(S(=O)(=O)N2CCN(c3ccccc3)CC2)c1)NCc1ccco1 2.24 µM, COc1ccccc1CCn1c(=O)c(-c2cccc(Cl)c2)nc2cncnc21 1 µM, CCN(c1ccccc1)S(=O)(=O)c1ccc(NC(=S)NC(=O)c2ccc(Br)o2)cc1 1.58 µM, Cc1ccc(NC(=O)c2sccc2SCc2cccc(C(F)(F)F)c2)cc1 2.51 µM, c1ccc2c(CSCCc3ccncc3)cccc2c1 0.0631 µM, CCCN=Cc1c(CCC)[nH]n(-c2nc3ccccc3s2)c1=O 10 µM, CCOC(=O)CC(Nc1nc(N2CCOCC2)nc(N2CCOCC2)n1)c1ccccc1Cl (stereo not drawn) 4.47 µM, O=C(C1=C(O)C(=O)N(Cc2ccco2)C1c1ccccc1)c1cccs1 (stereo not drawn) 8.91 µM, O=C1C2Sc3[nH]c(=O)sc3C(c3ccccc3)C2C(=O)N1c1ccc(Cl)cc1 (stereo not drawn) 8.91 µM, O=[N+]([O-])c1ccccc1/C=N/n1c(COc2ccccc2)n[nH]c1=S 3.55 µM, O=[N+]([O-])c1cccc(-c2nc(-c3cccs3)c(-c3cccs3)[nH]2)c1 1.58 µM, COC(=O)[C@@]1(Cc2ccc(OC)cc2)[C@H]2c3cc(C(=O)N4CCCC4)n(CCc4c[nH]c5ccc(O)cc45)c3C[C@H]2CN1C(=O)c1ccccc1 3.16 µM, c1ccc2nc(-c3ccncc3)ccc2c1 5.01 µM, CC(C)n1cc(/C=C2/SC(=O)N(CC(=O)Nc3ccc4c(c3)OCO4)C2=O)c2ccccc21 3.98 µM, COc1cc(C2C(=O)N(C3CCCC3)CC(=O)N2Cc2ccco2)ccc1OC(C)C (stereo not drawn) 10 µM, CC(C)C(=O)N1CCN(c2ccccc2NC(=O)c2cccc(Cl)c2)CC1 14.1 µM, CN(C)/C(CN1CCOCC1)=C1\N=C(c2ccccc2)OC1=O 17.8 µM, Cc1cccc(NC(=O)C2(c3ccc([N+](=O)[O-])cc3)CCCC2)c1 20 µM, Cc1ccc(-n2ccc(=O)c(-c3ccnc(SCc4cccc(Cl)c4)n3)n2)cc1 3.16 µM, CCOC(=O)n1c(=O)n(Cc2ccccc2Cl)c2ccccc21 8.91 µM, CC1=CC(=C2C(=O)c3ccccc3C2=O)C=C(C)N1Cc1ccco1 2.24 µM, CCc1noc(N)c1C(=O)Nc1ccc(F)c(Cl)c1 14.1 µM

AC50, inactive:
Cc1ccc(NC(=O)c2ccc(CSc3nnc(-c4ccncc4)n3C)cc2)cc1, COc1ccc(CCNC(=O)C2CCN(S(=O)(=O)c3cccc4nsnc34)CC2)cc1OC, O=C(O)CN(CCN(CC(=O)O)CC(=O)O)CCN(CC(=O)O)CC(=O)O, CCOC(=O)c1cc(NC(=O)c2ccc(C)cc2)c(=O)oc1-c1ccccc1

activity, negative = inhibition, inactive:
COC(=O)C/C=C1\c2ccccc2[C@H](OC)[C@H]1C 15.8% [at 11.4 µM], N[C@@H](CSCc1ccc(I)cc1)C(=O)O 12.7% [at 11.4 µM], Cc1cccc(N2CC(O)=C(c3nc4ccccc4n3C)C2=N)c1 -8.08%, Cc1c(C)n(C(=O)CN2CCC(C)CC2)c2ccccc12 28.1%, COc1ccccc1CN1CCCC2(CCN(C(=O)c3ccco3)CC2)C1 0.5%, Cn1c2c(c(=O)n(C)c1=O)C1(C(=O)Nc3ccccc31)C(C#N)=C(N)O2 (stereo not drawn) -25.5%, CCNC(=S)NNC(=O)c1cccc(Br)c1 -10.1%, Cc1cc(C)c(NC(=O)C[C@H](CC(=O)O)c2cccc3ccccc23)c(C(=O)N2CCC3(CCCC3)CC2)c1 -2.73%, CC(=O)N(CC(=O)O)c1ccccc1C(=O)O -20.7%, COc1ccc2cc(CCNC(=O)C3CC3)c(=O)[nH]c2c1 -6.56%, O=C(NNc1cccc(Cl)n1)Nc1ccccc1Cl 2.18%, Cc1nc2ncnn2c(C)c1CCC(=O)N1CCN(C(=O)c2ccco2)CC1 -6.62%, CC(C)CN1CC[C@@]2(CCCN(C(=O)c3cc(C(F)(F)F)cc(C(F)(F)F)c3)C2)C1 -7.51%, Cc1c(NC(=O)C(C)N2C(=O)c3ccccc3C2=O)c(=O)n(-c2ccccc2)n1C (stereo not drawn) 0.282%, Nc1nc(NCc2ccccc2)nc(Nc2cccc(F)c2)c1[N+](=O)[O-] 19.2%, Cc1noc(NS(=O)(=O)c2ccc(N)cc2)c1C 2.14% [at 25.6 µM], CCOC(=O)C1=C(O)/C(=C\c2ccc(OC)c(OC)c2)N=C1C 5.5%, Cc1nc(Oc2ccc(Cl)cc2)c2oc3ccccc3c2n1 -25.9%, CC(=O)c1c(C)nc(-c2ccccc2)n1O -12.8%, N#CC(=C(/N)Sc1ccccc1N)/C(C#N)=C(/N)Sc1ccccc1N 3.74%, CN(C)c1ccc(-c2cncnc2-n2ccnc2)cc1 15.2% [at 2.29 µM], c1cncc(-c2cncnc2NCc2cccs2)c1 -1.39% [at 2.29 µM], CO[C@H]1COC(=O)[C@@H](Cc2ccccc2)NC(=O)[C@@H](C)COC(=O)CCC[C@@H]1C 18.6% [at 11.4 µM], CC(C)NC(=O)N1CCC2(CC1)CCN(S(C)(=O)=O)CC2 9.5%, O=c1oc2c(Cl)cc(Cl)cc2cc1-c1nnc(Nc2ccccc2F)s1 25%, NS(=O)(=O)c1ccc(NC(=O)Nc2cccc3ccccc23)cc1 -9.47% [at 11.4 µM], CCc1ccc(OCC(=O)NNC(=O)CSc2ncnc3sc(C)c(C)c23)cc1 13.8%, C#CCn1c(=O)c2c(ncn2C)n(C)c1=O 3.22%, COc1ccc(CC(=O)NCc2ccccn2)cc1OC -10%, c1ccc(C(c2ccccc2)N2CCCC3(CCNCC3)C2)cc1 -17.7%, Nn1nnc2ccccc21 -7.08%, O=C(O)CNC(=O)c1ccccc1O 1.11% [at 11.4 µM], O=S(=O)(C[C@H](O)C(Cl)(Cl)Cl)NNc1ccccc1 -2.23% [at 11.4 µM], CC(C)[C@@H]1[C@H]2CC[C@H](C2)[C@H]1N -9.4%, CC(C)=CCC/C(C)=C/CO/N=C1/C[C@@H](O)[C@@H](O)[C@@H]2[C@@H]3C(=O)N(C[C@@H]4CCCO4)C(=O)[C@H]3CC[C@@H]12 9.34% [at 11.4 µM], COCCNc1nc(-c2ccccc2Cl)nc2ccccc12 0.695% [at 2.29 µM]
